Source: the supplement of paper PMC8975748
Counter-ions that a name gives are not always drawn.

Tested on: Saccharomyces cerevisiae BY4741 SeMeCo community
Experiment: z-score of subpopulation abundance vs DMSO median, subpopulation auxotrophic for LU; higher = larger share of this subpopulation than in DMSO controls
Details: 10 µM; 24 h; SM minimal medium; subpopulation (auxotrophy): LU
Method: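 Fluorescent four-plasmid SeMeCo (self-establishing metabolically cooperating S. cerevisiae BY4741 community; plasmids pH-mRuby2, pL-mWasabi, pU-eCFP, pM-TagRFP657) was grown 24 h in minimal SM medium with each Selleck FDA-approved drug at 10 µM in 384-well plates. Cells were fixed and imaged by high-content confocal microscopy. For each auxotrophic subpopulation (and the prototroph), a z-score gives the deviation from the DMSO vehicle-control population median.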

Row | Compound | z-score of subpopulation abundance
1 | C[N+](C)(C)CCCCCCCCCC[N+](C)(C)C [Decamethonium Bromide] | -0.59
2 | CC[C@@]1(O)C(=O)OCc2c1cc1n(c2=O)Cc2cc3ccccc3nc2-1 [Camptothecin] | -0.54
3 | CN1C(=O)COc2c(C(=O)NC3CN4CCC3CC4)cc(Cl)cc21 (centres undefined) [Azasetron HCl] | -0.43
4 | C[C@@H]1O[C@@H](O[C@H]2C[C@@H](O)[C@]3(CO)[C@H]4[C@H](O)C[C@]5(C)[C@@H](C6=CC(=O)OC6)CC[C@]5(O)[C@@H]4CC[C@]3(O)C2)[C@H](O)[C@H](O)[C@H]1O [Ouabain] | -0.53
5 | CN(C)[C@@H]1C(=O)C(C(N)=O)=C(O)[C@@]2(O)C(=O)C3=C(O)c4c(O)ccc(Cl)c4[C@@](C)(O)[C@H]3C[C@@H]12 [Chlortetracycline HCl] | -0.72
6 | CC(NC(C)(C)C)C(=O)c1cccc(Cl)c1 (centres undefined) [Amfebutamone (Bupropion) HCl] | 0.12
7 | CNC1CC(N)C(O)C(OC2OC(CO)C(O)C3OC4(OC(C(N)CO)C(O)C(O)C4O)OC23)C1O (centres undefined) [Hygromycin B] | 0.34
8 | C=C[C@H]1CN2CC[C@H]1C[C@H]2[C@H](O)c1ccnc2ccccc12 [Cinchonidine] | 0.59
9 | CC[C@@H](C(N)=O)N1CCCC1=O [Levetiracetam] | -0.25
10 | C[C@@H]1CC[C@H]2[C@@H](C)C(=O)O[C@@H]3O[C@@]4(C)CC[C@@H]1[C@]32OO4 [Artemisinin] | -0.94
11 | O=C(O[C@H]1C[C@H]2CC[C@@H](C1)[N+]21CCCC1)C(O)(c1ccccc1)c1ccccc1 [Trospium chloride] | -0.24
12 | COc1ccc(C=O)cc1 [p-Anisaldehyde] | -0.64
13 | N#Cc1nn(-c2c(Cl)cc(C(F)(F)F)cc2Cl)c(N)c1[S+]([O-])C(F)(F)F (centres undefined) [Fipronil] | 0.06
14 | Oc1cc(Cl)ccc1Oc1ccc(Cl)cc1Cl [Triclosan] | -0.23
15 | C=C(C)[C@H]1Cc2c(ccc3c2O[C@@H]2COc4cc(OC)c(OC)cc4[C@@H]2C3=O)O1 [Rotenone (Barbasco)] | 0.18
16 | CC(=O)O[C@H]1C[C@@H]2CC[C@@H]3[C@H](CC[C@@]4(C)[C@H]3C[C@H]([N+]3(C)CCCCC3)[C@@H]4OC(C)=O)[C@@]2(C)C[C@@H]1[N+]1(C)CCCCC1 [Pancuronium dibromide] | 0.2
17 | CN[C@@H]1[C@@H](O)[C@@H](O[C@@H]2[C@@H](O)[C@H](O[C@H]3O[C@H](CN)CC[C@H]3N)[C@@H](N)C[C@H]2N)OC[C@]1(C)O.CN[C@@H]1[C@@H](O)[C@@H](O[C@@H]2[C@@H](O)[C@H](O[C@H]3O[C@H]([C@@H](C)N)CC[C@H]3N)[C@@H](N)C[C@H]2N)OC[C@]1(C)O.CN[C@@H]1[C@@H](O)[C@@H](O[C@@H]2[C@@H](O)[C@H](O[C@H]3O[C@H]([C@@H](C)NC)CC[C@H]3N)[C@@H](N)C[C@H]2N)OC[C@]1(C)O [Gentamicin Sulfate] | -0.15

Row | Compound | z-score of subpopulation abundance
18 | C=CN1CCCC1=O.II [Povidone iodine] | 0.69
19 | Cc1cc(O)ccc1Cl [Chlorocresol] | -0.74
20 | NCC(O)c1ccc(O)cc1 (racemic) [(+,-)-Octopamine HCl] | -0.38
21 | CN(C)[C@@H]1C(=O)C(C(N)=O)=C(O)[C@@]2(O)C(=O)C3=C(O)c4c(O)cccc4[C@@](C)(O)[C@H]3C[C@@H]12 [Tetracycline HCl] | -0.24
22 | CN1[C@@H]2C[C@@H](OC(=O)[C@H](CO)c3ccccc3)C[C@H]1[C@@H]1O[C@@H]12 [Scopolamine HBr trihydrate] | -0.6
23 | O=C(O[C@H]1C[N+]2(CCCOc3ccccc3)CCC1CC2)C(O)(c1cccs1)c1cccs1 [Aclidinium Bromide] | 0.07
24 | CC1(C)SC2C(N)C(=O)N2C1C(=O)O (centres undefined) [6-Aminopenicillanic acid] | 0.32
25 | CN1c2ccccc2C(NCCCCCCC(=O)O)c2ccc(Cl)cc2S1(=O)=O (centres undefined) [Tianeptine sodium] | -0.24
26 | C[C@H]1O[C@H](O[C@H]2[C@H](O)[C@@H](O)[C@@H](O)[C@H](O)[C@@H]2O)[C@@H](N)C[C@@H]1NC(=N)C(=O)O [Kasugamycin hydrochloride] | 0.49
27 | CC(=O)OCC1=C(C(=O)O)N2C(=O)C(N)C2SC1 (centres undefined) [7-Aminocephalosporanic acid] | 0.09
28 | CCCN1C[C@H](CSC)C[C@@H]2c3cccc4[nH]cc(c34)C[C@H]21 [Pergolide Mesylate] | -0.8
29 | CN(C)[C@@H]1C(=O)C(C(N)=O)=C(O)[C@@]2(O)C(=O)C3=C(O)c4c(O)cccc4[C@@](C)(O)[C@H]3[C@H](O)[C@@H]12 [Oxytetracycline (Terramycin)] | 0.73
30 | CCOC(=O)Nc1ccc(NCc2ccc(F)cc2)cc1N [Retigabine 2HCl] | -0.86
31 | COc1ccc2[nH]cc(CCN)c2c1 [5-Methoxytryptamine] | 1.01
32 | Oc1cccc2cccnc12 [8-Hydroxyquinoline] | -0.63
33 | CN[C@@H]1[C@@H](O)[C@@H](O[C@@H]2[C@@H](O)[C@H](O[C@H]3O[C@H]([C@@H](C)O)[C@@H](O)[C@H](O)[C@H]3N)[C@@H](N)C[C@H]2N)OC[C@]1(C)O [Geneticin (G418 Sulfate)] | 0.61
34 | CCC1=C[C@H]2CN3CCc4c([nH]c5ccccc45)[C@](C(=O)OC)(C2)[C@H]13 [Catharanthine] | -0.64
